Hits are enriched below; roughly 21% of the tested compounds scored in any of these assays.
DT40 TDP1 no CPT: qHTS for Inhibitors of human tyrosyl-DNA phosphodiesterase 1 (TDP1): qHTS in cells in absence of CPT; AID 686978, 2013; DT40 Tdp1-/- hTDP1 cells, no CPT, ATP luminescence, 48 h; Potency, µM (series often up to 46.2 µM), usual class: inhibitors; 420,000 compounds, 15% hits; note: nearly all actives have a fitted effect of over 55% in size
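Seeded 400 DT40-hTDP1 cells/well (vehicle DMSO, no 20 nM CPT); pinned compounds; ≥48 hr at 37 °C; CellTiter-Glo luminescence as viability measure.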
ClpP mod: qHTS Assay for Activators of ClpP; ATP-dependent Clp protease proteolytic subunit (Bacillus subtilis (strain 168)), P80244; purified B. subtilis ClpP, FRET peptide cleavage, 20 min; Potency, µM (series often up to 57.5 µM); 340,000 compounds, 1.9% hits; active = well fitted falling curve with a large enough effect; inconclusive = small, poorly fitted or top-dose-only effect; inactive = no such curve, though single readings can be large or run the other way; note: the source files actives as falling curves though it sought activators and does not explain the sign; nearly all actives have a fitted effect of over 65% in size
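FRET quenching reversal measured ClpP activation: 10 microg/mL B. subtilis ClpP at pH 8 with the FRET-FV decapeptide, read at 430 nm after 320 nm excitation. The 20-min minus 0-min signal was scaled between DMSO/no-enzyme wells and ADEP (5.8 microM final).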
D3 antag: qHTS of D3 Dopamine Receptor Antagonist: qHTS. max response, negative = inhibition, %. D3R cells, DiscoveRx beta-arrestin luminescence, antagonist mode; hits give low values. D(3) dopamine receptor (Homo sapiens), P35462. AID 652054, 2013. 360,000 compounds, 2.5% hits; in the data active = max response below about -50%; inconclusive = no clear call, values can overlap the other calls
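Cells plated overnight at 1500 cells/well, then exposed to library compounds with dopamine controls for 90 minutes at 37 degrees C. DiscoveRx reagent added for 30–60 minutes at room temperature; luminescence read, quantitative HTS format.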
IL-1B inflam inh: qHTS for Inhibitors of Inflammasome Signaling: IL-1-beta AlphaLISA Primary Screen. THP-1 LPS/ATP IL-1B secretion, AlphaLISA, 16 h; hits give low values. activity change, % at 57.5 µM. 360,000 compounds, 4.7% hits. AID 743279, 2014; in the data active = activity change below about -50%; inconclusive = mostly about -30% to -49%
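THP-1 cells pretreated 1 hr with compounds (up to 57.5 uM final), then stimulated with LPS (250 ng/mL final) plus ATP (1.25 mM final); secreted IL-1B measured by AlphaLISA after 16 hr, decreased signal indicating inhibition.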
D3 ag: qHTS of D3 Dopamine Receptor Agonist: qHTS. 410,000 compounds, 0.58% hits. D(3) dopamine receptor (Homo sapiens), P35462. max activation, %. D3R DiscoveRx beta-arrestin cells, luminescence, 90 min. AID 652048, 2013; in the data active = max activation above about 30%
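Agonist mode: compounds and dopamine controls were applied to plated cells for 90 min at 37 degrees C after an overnight attachment at 1500 cells/well. Luminescent read-out followed 30 - 60 minutes at room temperature with DiscoveRx detection reagent.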
DT40 TDP1 CPT: qHTS for Inhibitors of human tyrosyl-DNA phosphodiesterase 1 (TDP1): qHTS in cells in presence of CPT | chicken DT40 Tdp1-/-;hTDP1 cells + 20 nM CPT, ATP luminescence, 48 h | Potency, µM (titrated, usually from 46.2 µM), hits mostly inhibitors | 420,000 compounds, 12% hits | AID 686979, 2013; note: nearly all actives have a fitted effect of over 55% in size
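Chicken DT40 Tdp1-/- cells stably complemented with human TDP1 were seeded at 400 cells/well in medium containing 20 nM camptothecin, exposed to pin-transferred compounds, and grown at 37 °C for at least 48 hr. Viability was read as ATP luminescence.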
Of the large screens only hits and unclear results are named; the others gave an inactive call. Unless noted, calls come from the whole dose curve; as a rule, active = well fitted inhibition curve with a large enough effect; inconclusive = small, poorly fitted or top-dose-only effect; inactive = flat fitted curve, though single readings scatter.

CC1=C(c2ccc(C)c(C)c2)S(=O)(=O)N=C1N1CCC(C(=O)N2CCC(C(N)=O)CC2)CC1	none (no result: D3 antag, IL-1B inflam inh)
Oc1cc(-n2cccn2)c(O)cc1-n1cccn1	DT40 TDP1 no CPT 4.1µM, ClpP mod 28µM, DT40 TDP1 CPT 5.8µM
CCN(CC)S(=O)(=O)c1cccc(C(=O)N2CCCCC2)c1	DT40 TDP1 no CPT inconclusive, D3 antag inconclusive
CCNC(=O)COC(=O)c1ccc(-c2nc3ccccc3s2)s1	none
COc1ccc(N(C(=O)Cn2cnc3ccccc32)C(C(=O)NC2CCCCC2)c2ccccc2)cc1 (configuration not stated)	DT40 TDP1 no CPT inconclusive, IL-1B inflam inh -75, DT40 TDP1 CPT 15µM
CCOc1ccc(/C=C/c2nc3ccccc3n2S(=O)(=O)c2cccc(Cl)c2)cc1	DT40 TDP1 no CPT 6.51µM, DT40 TDP1 CPT 7.31µM (no result: D3 antag, IL-1B inflam inh)
S=C(NCCN1CCOCC1)N/N=C/c1cccs1	DT40 TDP1 no CPT 4.1µM, DT40 TDP1 CPT 18µM
CC1(c2nnnn2-c2ccc3c(c2)OCCO3)CCC(=O)N1Cc1cccc(C(F)(F)F)c1 (configuration not stated)	DT40 TDP1 no CPT inconclusive, D3 antag inconclusive, DT40 TDP1 CPT inconclusive
COc1cc(NC(=O)C/C(C)=N/NC(=O)c2ccccn2)c(OC)cc1Cl	IL-1B inflam inh -59
COc1cccc(NC(=S)N2CCC(c3ccc(C)cc3)C2)c1 (configuration not stated)	DT40 TDP1 no CPT 7.3µM, IL-1B inflam inh -78, DT40 TDP1 CPT 12µM (no result: ClpP mod)
OC(c1ccccc1)(c1nc(-c2cccc3cccnc23)cs1)C(F)(F)F (configuration not stated)	DT40 TDP1 no CPT inconclusive, ClpP mod inconclusive, DT40 TDP1 CPT 23.1µM
Cc1ccnc(NC(=O)c2cccc(OC(F)F)c2)n1	none (no result: ClpP mod)
CC(NC(=O)c1c2c(nc3ccccc13)C(=O)N(C1CCCCC1)C2)c1ccccc1 (configuration not stated)	DT40 TDP1 no CPT 18µM, DT40 TDP1 CPT 16µM (no result: D3 antag, IL-1B inflam inh)
COc1ccccc1CN1CC(C(=O)N2CCC(OC)CC2)CCC1=O (configuration not stated)	none
Cc1ccc(NC(=O)c2cnc(N3CCCCC3)c3ccccc23)c(C)c1	ClpP mod inconclusive, DT40 TDP1 CPT inconclusive (no result: D3 antag, IL-1B inflam inh)
COc1ccc(N(CC(=O)Nc2cccc(C)c2)S(=O)(=O)c2c(C)noc2C)cc1	DT40 TDP1 no CPT 2.9µM, DT40 TDP1 CPT inconclusive
Cc1ccc(F)c(S(=O)(=O)NC(=O)C2(C)CCN2C(=O)CC(c2ccccc2)c2ccccc2)c1 (configuration not stated)	DT40 TDP1 no CPT 21µM, DT40 TDP1 CPT inconclusive
O=C(COC(=O)CCc1ccccc1)Nc1ccc(F)cc1Cl	none (no result: ClpP mod)
COc1ccc(N2C(=O)N(Cc3ccc(C)cc3)c3ccccc3S2(=O)=O)cc1	DT40 TDP1 no CPT inconclusive, DT40 TDP1 CPT inconclusive
O=S(=O)(c1ccccc1)N1CCN=C1SCc1cccc(Cl)c1	DT40 TDP1 no CPT 21µM, DT40 TDP1 CPT inconclusive
COc1cc([N+](=O)[O-])cc(/C=N/NC(=O)c2cc(C)nc3ccccc23)c1O	DT40 TDP1 no CPT inconclusive, D3 antag -56, DT40 TDP1 CPT inconclusive
COc1ccc(-c2cc(C(=O)Nc3cc(OC)c(OC)c(OC)c3)[nH]n2)c(C)c1	DT40 TDP1 no CPT 12µM, DT40 TDP1 CPT 23µM
CC(=O)c1ccc(NC(=O)c2c3c(nc4ccccc24)C(=O)N(C2CCCCC2)C3)cc1	DT40 TDP1 no CPT 21µM, DT40 TDP1 CPT 21µM (no result: D3 antag, IL-1B inflam inh)
O=C(c1cccs1)N1CCCc2cc(NS(=O)(=O)c3ccc(Cl)cc3)ccc21	DT40 TDP1 no CPT inconclusive, DT40 TDP1 CPT inconclusive (no result: D3 antag, IL-1B inflam inh)
CC1=NC(Nc2nc(C)c3ccccc3n2)=NC(C)(C)C1	DT40 TDP1 no CPT 16µM, D3 antag inconclusive, IL-1B inflam inh -100, DT40 TDP1 CPT 21µM
Cc1c(C(=O)Nc2ccc(F)c(F)c2)oc2ccc(S(=O)(=O)N3CCCCC3)cc12	DT40 TDP1 no CPT inconclusive, ClpP mod inconclusive, IL-1B inflam inh inconclusive, DT40 TDP1 CPT 23µM
Cc1cccc(NC(=O)COC(=O)CC2CCCC2)c1C	none (no result: ClpP mod)
Cc1ccc(S(=O)(=O)N2C[C@H]3N(C(=O)OC(C)C)N(C(=O)OC(C)C)C[C@H](OC(=O)NCC4CCCCC4)[C@@]3(O)C2)cc1	DT40 TDP1 no CPT 26µM, DT40 TDP1 CPT 21µM
COC(=O)c1ccc2[nH]c(C)c(CN3CCCC3)c(=O)c2c1	ClpP mod 28µM
O=C(CN1CCCC1c1cccs1)Nc1cc(S(=O)(=O)N2CCCC2)ccc1Cl (configuration not stated)	DT40 TDP1 no CPT inconclusive, DT40 TDP1 CPT inconclusive (no result: ClpP mod)
Cc1cc(NC(=O)CCNS(=O)(=O)c2cc(Br)cnc2N)ccc1Br	D3 antag -51
O=C(CCCCCn1c(=S)[nH]c2cc3c(cc2c1=O)OCO3)N1CCN(C(=O)c2ccco2)CC1	none
Cc1ccc(Cl)cc1NC(=O)c1cnc(N2CCCCC2)c2ccccc12	DT40 TDP1 no CPT 13µM, ClpP mod inconclusive, DT40 TDP1 CPT 18µM (no result: D3 antag, IL-1B inflam inh)
O=C(Cc1ccccc1F)Nc1ccc(S(=O)(=O)N2CCCCC2)cc1	none
Fc1ccc(-c2noc3ncnc(N4CCCCC4)c23)cc1	DT40 TDP1 no CPT 23µM, DT40 TDP1 CPT 18µM (no result: D3 antag, IL-1B inflam inh)
C=CCN(c1ccccc1)S(=O)(=O)c1cccc(C(=O)N2CC(C)CC(C)C2)c1 (configuration not stated)	DT40 TDP1 no CPT 3.7µM, DT40 TDP1 CPT 9.2µM
CCn1c(CNC(=O)c2ccco2)nnc1SCC(=O)Nc1ccccc1Cl	none (no result: ClpP mod)
COc1cccc(NC(=O)CN(C)C(C)C(=O)Nc2cc([N+](=O)[O-])ccc2Cl)c1 (configuration not stated)	ClpP mod 32µM
CSC(=S)N/N=C(\C)c1ccc(Br)cc1	DT40 TDP1 no CPT 2.9µM, DT40 TDP1 CPT inconclusive (no result: ClpP mod)
COc1cc(-c2nc3ccc4ccccc4c3c3c2CCC3)cc(OC)c1OC	DT40 TDP1 no CPT inconclusive, ClpP mod 25µM, DT40 TDP1 CPT inconclusive
COc1ccc2sc(-c3ccc(S(C)(=O)=O)cc3)c(C#CCO)c2c1	DT40 TDP1 no CPT 21µM, IL-1B inflam inh -55, DT40 TDP1 CPT 15µM
CCc1ccccc1NCc1nnc2n1CCCCC2	none (no result: D3 antag, IL-1B inflam inh)
COc1ccc(NC(=O)CSc2nc3c(oc4ccccc43)c(=O)n2-c2ccccc2)cc1OC	DT40 TDP1 no CPT inconclusive, DT40 TDP1 CPT inconclusive (no result: D3 antag, IL-1B inflam inh)
CC1(C)Cc2c(C#N)c(N3CCOCC3)nc(Cc3ccccc3)c2CO1	DT40 TDP1 no CPT 21µM, ClpP mod inconclusive, DT40 TDP1 CPT inconclusive
Cc1cccc(C(=O)NC(=S)Nc2ccc(S(=O)(=O)N(C)c3ccccc3)cc2)c1	DT40 TDP1 no CPT 13µM, D3 antag -66, DT40 TDP1 CPT inconclusive
O=C(Nc1c2c(nc3ccccc13)CCCC2)c1ccccc1Cl	none (no result: ClpP mod)
O=C(c1cc([N+](=O)[O-])ccc1Cl)N1CCN(c2ccccc2)CC1	none
